In the library only some 6.9% were active in any assay of this set; here they are far more common.
Giardia killer: kills Giardia lamblia; 340,000 tested, 0.15% active; Giardia lamblia trophozoite viability; AID 540267; activity change, % at 7.66 µM, hits read low; in the data active means activity change below about -80%; inconclusive means between about -30% and that limit;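 further: parasites exposed to compound for two days anaerobically before the ATP read; on the % scale 0 is the no-effect control and ±100 the full control effect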
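Anaerobic 48 hrs incubation at 37 deg C of 100 trophozoites/well with test compounds; ATPLite 1-Step luminescence, 15-30 min RT, reports cellular ATP as viability.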
ASM inhibitor: inhibitors of human secretory acid sphingomyelinase | placental ASM, HMU-PC fluorogenic substrate, 60 min | 340,000 tested, 0.006% active | Potency, µM (doses to about 57.5 µM), for the others: top-dose activity change, negative = inhibition, actives largely listed as inhibitors | P17405; further: potency means the concentration at half of the fitted maximal effect
Target sequence (P17405 47-631 limits assumed): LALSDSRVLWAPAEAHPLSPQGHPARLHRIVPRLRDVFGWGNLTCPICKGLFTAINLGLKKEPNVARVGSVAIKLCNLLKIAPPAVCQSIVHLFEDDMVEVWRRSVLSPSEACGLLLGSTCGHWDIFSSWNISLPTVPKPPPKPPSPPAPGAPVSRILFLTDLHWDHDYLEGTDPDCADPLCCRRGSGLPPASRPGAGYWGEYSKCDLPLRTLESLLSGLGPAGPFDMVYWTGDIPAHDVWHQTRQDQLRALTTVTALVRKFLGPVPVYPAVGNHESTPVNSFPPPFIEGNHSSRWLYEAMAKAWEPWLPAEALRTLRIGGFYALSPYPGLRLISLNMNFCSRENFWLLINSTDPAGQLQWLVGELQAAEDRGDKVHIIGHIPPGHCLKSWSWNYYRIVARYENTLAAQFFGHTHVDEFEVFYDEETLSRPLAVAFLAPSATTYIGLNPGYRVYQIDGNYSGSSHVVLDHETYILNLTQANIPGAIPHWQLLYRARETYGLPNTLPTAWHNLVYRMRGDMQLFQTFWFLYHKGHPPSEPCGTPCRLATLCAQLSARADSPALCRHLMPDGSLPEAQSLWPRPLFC
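Steps: dispense placental human ASM, pin compound, wait 10 min at room temperature, add HMU-PC0 substrate at 9 uM final, incubate 60 min at 37 °C, add stop solution raising pH to 10, read fluorescence.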
SW480 rereplic: DNA re-replication induction in SW480 cells | SW480 DNA re-replication, Hoechst DNA content imaging, 48 h | 340,000 tested, 1.8% active | Potency, µM (series often up to 46.1 µM), inactives show top-dose re-replication activation, hits mostly activators; further: potency means the concentration at half of the fitted maximal effect; % of control where 0% means no effect; nearly all actives have a fitted effect of over 55% in size
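SW480 cells exposed to compounds for 48 hr at 37 C, 5% CO2, then Hoechst-stained 40 min. Nuclear DNA content imaged by fluorescence scanning (405 nm excitation, 500-530 nm emission); re-replication scored as increased high-intensity nuclei.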
KB-3-1 tox: kills parental KB-3-1 adenocarcinoma cells; AID 1347075; 400,000 tested, 1.4% active; Potency, µM (titrated, usually from 46.1 µM), hits mostly cytotoxic; KB-3-1 viability, CellTiter-Glo ATP luminescence, 72 h; further: potency means the concentration at half of the fitted maximal effect; on the % scale 0 is the no-effect control and ±100 the full control effect; nearly all actives have a fitted effect of over 60% in size
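Cells are dispensed, compounds pinned in, plates held at 37 °C for 72 h, then CellTiter-Glo is added and luminescence read after 10 minutes. Cell line: parental KB-3-1 in phenol-red-free DMEM, 10% FBS.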
KB-V1 MDR tox: KB-V1 MDR subline cytotoxicity; KB-V1 MDR cells viability, CellTiter-Glo, 72 h; Potency, µM (doses to about 46.1 µM), hits mostly cytotoxic; 400,000 tested, 3.4% active; AID 1347076; further: potency means the concentration at half of the fitted maximal effect; on the % scale 0 is the no-effect control and ±100 the full control effect; nearly all actives have a fitted effect of over 60% in size
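Luminescent ATP read-out (CellTiter-Glo, 10 min) measures survival of drug-selected KB-V1 MDR cells after 72 h, 37 degrees C compound exposure. Medium: phenol-red-free DMEM, 10% FBS. Values from fitted concentration-response curves.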
MCF10A rereplic: inducers of DNA re-replication in MCF 10A breast cells. MCF 10A DNA re-replication, Hoechst nuclear intensity, 48 h. Potency, µM (highest dose often 46.1 µM), for inactives: at the highest dose activity, positive = re-replication, actives largely listed as activators. 350,000 tested, 2.9% active; further: potency means the concentration at half of the fitted maximal effect; % of control where 0% means no effect; nearly all actives have a fitted effect of over 50% in size
Active calls of the source: *. Unless noted, the call rests on the fitted dose curve; in most records, active means well fitted curve in the direction sought with a large enough effect; inconclusive means small, poorly fitted or top-dose-only effect, or another doubt; inactive means no such curve, though single readings can be large; an effect the other way counts as inactive or inconclusive.

What do the screens show for `COc1ccc(NC(=O)c2[nH]c(C)c(C(C)=O)c2C)cc1Cl`?
Giardia killer: 39; ASM inhibitor: 0%; SW480 rereplic: inconclusive; KB-3-1 tox: inactive; KB-V1 MDR tox: inactive; MCF10A rereplic: inconclusive

What do the screens show for `CCOc1ncccc1C(=O)Nc1ccccc1C(=O)NCc1ccc2c(c1)OCO2`?
Giardia killer: -2; ASM inhibitor: 15%; SW480 rereplic: 13%; KB-3-1 tox: inactive; KB-V1 MDR tox: 5.2µM*; MCF10A rereplic: inconclusive

How did O=C1CCCC2=C1C1(CCSC1)N=C(Nc1nc3ccccc3o1)N2 (configuration not stated) do in these assays?
KB-3-1 tox: inactive; KB-V1 MDR tox: inactive

How did O=c1c2ccccc2nc(/C=C/c2ccccc2)n1CCc1ccccc1 do in these assays?
Giardia killer: 7; ASM inhibitor: -1%; SW480 rereplic: 0%; KB-3-1 tox: inactive; KB-V1 MDR tox: inactive; MCF10A rereplic: -3%

Results for COc1cc2c(cc1OC)CN(C(=O)c1ccc(Cl)c(S(=O)(=O)N3CCCC3)c1)CC2 ?
Giardia killer: -4; ASM inhibitor: 4%; SW480 rereplic: -12%; KB-3-1 tox: inactive; KB-V1 MDR tox: 21µM*; MCF10A rereplic: inconclusive

What do the screens show for `COC(=O)c1c(NC(=O)c2ccc(C)cc2)sc(Cc2ccccc2)c1C`?
Giardia killer: -7; ASM inhibitor: 9%; SW480 rereplic: 0%; KB-3-1 tox: inactive; KB-V1 MDR tox: inactive; MCF10A rereplic: 20%

What do the screens show for `Cc1ccc2nc3c(cc(C(=O)NCc4ccco4)c(=N)n3C(C)C)c(=O)n2c1`?
KB-3-1 tox: inactive; KB-V1 MDR tox: inactive

What do the screens show for `Cc1ccc(C)c2c1cc(C)c1nnc(SCC(=O)N3CCCc4ccccc43)n12`?
Giardia killer: 14; ASM inhibitor: 2%; SW480 rereplic: -141%; KB-3-1 tox: inconclusive; KB-V1 MDR tox: 9.2µM*; MCF10A rereplic: 4%

How did CCOc1ccccc1NC(=O)c1c(NC(=O)c2cccc(C)c2)sc2c1CCCC2 do in these assays?
KB-3-1 tox: inactive; KB-V1 MDR tox: inactive

How did Cc1nc2ncnn2c(N2CCN(c3cccc(C(F)(F)F)c3)CC2)c1C do in these assays?
Giardia killer: -9; ASM inhibitor: -12%; SW480 rereplic: -1%; KB-3-1 tox: 21µM*; KB-V1 MDR tox: 2.6µM*; MCF10A rereplic: -4%

Results for C1=Nc2ccccc2/C1=C/c1c[nH]c2ccccc12 ?
KB-3-1 tox: inconclusive; KB-V1 MDR tox: inactive

Results for Cc1ccc2nc(CS)[nH]c2c1 ?
KB-3-1 tox: inactive; KB-V1 MDR tox: inactive

How did COc1ccc([C@H]2CN(c3ccccc3)C(=O)[C@@H]2CC(=O)Nc2ccccc2)cc1 do in these assays?
KB-3-1 tox: inactive; KB-V1 MDR tox: inconclusive

How did Cn1cccc1Cc1nnc(SCC(=O)Nc2nccs2)n1CCc1ccccc1 do in these assays?
Giardia killer: 24; ASM inhibitor: 2%; SW480 rereplic: 0%; KB-3-1 tox: inactive; KB-V1 MDR tox: inactive; MCF10A rereplic: 2%

What do the screens show for `CN1CCN(C(=O)CN(Cc2ccc(Cl)cc2)S(C)(=O)=O)CC1`?
Giardia killer: -11; ASM inhibitor: 2%; SW480 rereplic: -3%; KB-3-1 tox: inactive; KB-V1 MDR tox: inactive; MCF10A rereplic: -1%

How did COc1cc(CCNC2=CC(=O)c3ncccc3C2=O)ccc1O do in these assays?
Giardia killer: 20; ASM inhibitor: -2%; SW480 rereplic: 15µM*; KB-3-1 tox: 5.8µM*; KB-V1 MDR tox: 7.3µM*; MCF10A rereplic: inconclusive

What do the screens show for `CCCCNc1c(-c2cccc(-c3cc(C(C)=O)cs3)c2)nc2ccc(C)cn12`?
Giardia killer: inconclusive; ASM inhibitor: -29%; SW480 rereplic: inconclusive; KB-3-1 tox: inconclusive; KB-V1 MDR tox: 21µM*; MCF10A rereplic: inconclusive

What do the screens show for `CCOc1cc(/C=N/NC(=O)N/N=C/c2ccc(O)c(OCC)c2)ccc1O`?
Giardia killer: -7; ASM inhibitor: -4%; SW480 rereplic: inconclusive; KB-3-1 tox: 6.5µM*; KB-V1 MDR tox: inactive; MCF10A rereplic: inconclusive

Results for COc1ccc(C(=O)Nc2ccc3[nH]c(-c4cccc(OC)c4)cc(=O)c3c2)cc1 ?
Giardia killer: -9; ASM inhibitor: 111%; SW480 rereplic: 0.65µM*; KB-3-1 tox: 0.73µM*; KB-V1 MDR tox: inactive; MCF10A rereplic: 0.58µM*

Results for Cn1cc(/C=N\NC(=O)C2COc3ccccc3O2)c2ccccc21 (configuration not stated) ?
SW480 rereplic: 17%; MCF10A rereplic: 5.8µM*

What do the screens show for `COc1cc2c(cc1OC)C(C)N(C(=O)c1cc(C)on1)CC2` (configuration not stated)?
Giardia killer: 6; SW480 rereplic: 0.73µM*; KB-3-1 tox: inconclusive; KB-V1 MDR tox: 4.6µM*; MCF10A rereplic: 1.3µM*

How did C/C=C/c1ccc(OCCCCN2CCN(CC)CC2)c(OC)c1 do in these assays?
Giardia killer: -3; ASM inhibitor: 2%; SW480 rereplic: 8.2µM*; KB-3-1 tox: inactive; KB-V1 MDR tox: inactive; MCF10A rereplic: -5%

How did Nc1ccc2c(c1)Oc1ccccc1C=C2 do in these assays?
Giardia killer: -1; ASM inhibitor: 7%; SW480 rereplic: -6%; KB-3-1 tox: inactive; KB-V1 MDR tox: inactive; MCF10A rereplic: 3%

Results for Cc1ccccc1-n1nnnc1SC(C)C(=O)NC1CCCc2ccccc21 (configuration not stated) ?
Giardia killer: -30; ASM inhibitor: 0%; SW480 rereplic: inconclusive; KB-3-1 tox: inactive; KB-V1 MDR tox: 3.7µM*; MCF10A rereplic: -3%

Results for NC(c1csc(NC(=O)Nc2ccccc2)n1)C1CCCCC1 (configuration not stated) ?
KB-3-1 tox: inconclusive; KB-V1 MDR tox: 18µM*

How did Cc1csc(NC(=O)c2ccc(OCC3CCCO3)cc2)n1 (configuration not stated) do in these assays?
Giardia killer: -15; ASM inhibitor: -1%; SW480 rereplic: -4%; KB-3-1 tox: inactive; KB-V1 MDR tox: 13µM*; MCF10A rereplic: -6%

How did Cc1ccc(NC(=O)c2c(C(=O)Nc3ccccc3)sc3nc(C)cc(=O)n23)cc1 do in these assays?
Giardia killer: -3; ASM inhibitor: -10%; SW480 rereplic: -8%; KB-3-1 tox: inactive; KB-V1 MDR tox: inactive; MCF10A rereplic: -3%

How did CC[C@H](C)[C@H](NC(=O)OCc1ccccc1)C(=O)Nc1ccc(NC(C)=O)cc1 do in these assays?
Giardia killer: -4; ASM inhibitor: 2%; SW480 rereplic: 3%; KB-3-1 tox: inactive; KB-V1 MDR tox: inactive; MCF10A rereplic: -19%
